About 8,600 (12%) of roughly 69,000 compounds showed an effect of 50% or more. The full list was thinned out, with strong results kept by preference.
Each molecule was assayed on Plasmodium berghei (assay: Screen against P. berghei liver stage (PbLuc), transformed with Luciferase, at 10uM). Conditions: tested at 10 uM.
Format: functional, HepG2

Structure (SMILES)	INHIBITION [%]
C=c1ccoc1=C1NN=C(CNCC2CCCN2c2cccnn2)O1 (configuration not stated)	18.5
Cn1c(C2CC2)nc2c1CCN(CC(=O)Nc1ccncc1)C2	-31.5
Cc1ccc(CNCc2cccc3cn[nH]c23)c(OC2CCOC2)c1 (configuration not stated)	66
COc1cccc(-c2nc3c([nH]2)CCNC3)c1F	61
Fc1ccc2[nH]c3c(c2c1)CCN1C(c2ccccn2)N2CCC31CC2 (configuration not stated)	-23.4
CNc1ncc(C(=O)N2CCOC(C(=O)Nc3ccccc3)C2)cn1 (configuration not stated)	-8.58
O=C(NC1CC1)[C@H]1C[C@H]2OCC[C@H]2N(Cc2ccc3ccccc3n2)C1	38.1
Cc1nn2c(N3CCC(O)CC3)cc(-c3ccccc3)nc2c1C	41.8
CC(C)(C)c1n[nH]c(C2CN(C(=O)c3csnn3)CCO2)n1 (configuration not stated)	11.1
CC(C)N1CCC2(CC1)C(=O)N(c1cccnc1)c1ccc(F)cc12	28.2
CCCOc1ccc2ccccc2c1CN1CC[C@@]2(O)CCNC[C@H]2C1	5.41
c1ccc(N2CCC(c3ccncc3)CC2)cc1	65.2
Cc1ccc(N2CCO[C@H]3CN(Cc4ccncc4)C[C@H]32)nn1	22.7
COC(=O)c1cc(C2CC2)nc2c(C#N)cnn12	25.9
Cc1n[nH]c(C)c1C(N)C(=O)NCCc1csc(C(C)C)n1 (configuration not stated)	-10.8
O=C(c1ccccc1)N1CCCN(C(=O)c2ncncc2Cl)CC1	74
COCCN1CCN(C(=O)NC2CC2)Cc2ccc(C)nc21	60.1
COCCCN(Cc1ccccn1)S(=O)(=O)Cc1ccccc1	46.1
CC(C)N(CC(C)(C)O)C(=O)NC1CC1	23.5
CC(NC(=O)NCc1ccccn1)c1ccc2c(c1)CCC(=O)N2 (configuration not stated)	-75.2
CCOCC1CN(Cc2csc(C)n2)Cc2nccn2C1 (configuration not stated)	1.9
Cc1nccn1CCN(C)C(=O)c1cn(-c2ccccc2)nn1	-32.6

Structure (SMILES)	INHIBITION [%]
O=C(NCc1ccccc1)N1CCC(Oc2ncccc2Cl)CC1	22.2
CCOCC1CC2(CCN(C(=O)c3ncccn3)CC2)CO1 (configuration not stated)	33.4
CCc1c(C)nc2n(c1=O)CC(C(=O)Nc1sccc1C(=O)OC)CS2 (configuration not stated)	-7.25
COC(=O)c1ccc(NC(C)c2ccc3c(c2)CCC(=O)N3)nn1 (configuration not stated)	19.7
NC(=O)NC(CC(=O)N1CCc2sccc2C1)c1ccccc1F (configuration not stated)	3.3
OCCOCc1n[nH]c2c1CN(Cc1cccs1)C2	58.5
Cc1nc(C(=O)N(CC(=O)N(C)C)CC(F)(F)F)c2ccccn12	53.3
CC(C(=O)NCc1ccnc(OCC(F)(F)F)c1)n1cncn1 (configuration not stated)	-18.2
Cc1cc(CN2C[C@H](N3CCOCC3)[C@@H]3OCCC[C@@H]32)oc1C	26.4
Cc1cc(C)c2nc(C)c(C(=O)N3CCC(CCN(C)C)CC3)cc2c1	36.8
Cc1oc2c(c1C(=O)N1C[C@H](O)[C@]3(CCCO3)C1)CCCC2	3.95
Cc1ccc(N2CC[C@H]3OCC[C@@]3(C(=O)NCC3CC3)C2)nn1	12.5
CN(C)CCNC(=O)CCn1ncc2c(Cl)cccc21	55.7
O=C1COc2cc(C(=O)NS(=O)(=O)c3ccccc3F)ccc2N1	50.4
CN(C)S(=O)(=O)CCNc1ncc2c(n1)CCN2c1ccccc1	-26.9
CN(C(=O)COc1ccc(-c2noc(C3CCCO3)n2)cc1)C1CC1 (configuration not stated)	-27.3
O=C(CN1CCC(c2ccccc2)C1)NCC(F)(F)F (configuration not stated)	37.8
O=C1CN(c2cc(-c3ccccc3F)nc3ccnn23)CCCN1	6.11
CCn1ncc2c1CCCC2NCc1ccccc1N1CCOCC1 (configuration not stated)	56.4
COc1c(CNCc2ccnc(N(C)C)c2)c(C(C)C)nn1C	9.47
Cc1n[nH]c(C)c1-c1cc(-c2cc[nH]c2)nc(N)c1C#N	28
Cc1noc(C)c1CN1CCc2ncc(CN3CCCC3)n2CC1	40.8

Structure (SMILES)	INHIBITION [%]
O=C(c1n[nH]c2c1CN(C1CCOC1)CC2)N1CCOCC1 (configuration not stated)	9.97
O=C(c1ccc2c(c1)[nH]c(=O)n2C1CCCC1)N1CCC1	21.1
COC(=O)N1C[C@@H]2CC[C@H]1CN(Cc1cscn1)C2	-14.8
CN(C)CC(=O)N1CCOCC(Cc2ccccn2)C1 (configuration not stated)	-20.6
COCCNC(=O)C1(c2ccc(C)c(OC)c2)CCCC1	21.5
CC(C)NC(=O)c1ccc2nnc(C3CCN(C(=O)NC(C)C)C3)n2c1 (configuration not stated)	8.85
CC(=O)N(Cc1ncc(C(C)C)o1)C1CCN(CCC#N)C1 (configuration not stated)	-6.865
CCCn1nc(C)c(-c2cncn2CCN(C)C2CCCC2)c1C	-0.232
Cc1nc(NC(=O)c2c3c(nn2C2CCS(=O)(=O)C2)CCC3)sc1C (configuration not stated)	-14.9
Cc1cnc(N2CC[C@@H]3O[C@@H](COCC(=O)N(C)C)CC[C@@H]32)nc1	18.2
Cc1ncncc1C(=O)N1CCCC(n2cccn2)C1 (configuration not stated)	2.97
CCc1nc(CCn2ccnc2-c2nccn2C)no1	65.6
Cn1nc(C(=O)NCc2ccccn2)c2c1CCS(=O)(=O)C2	-45
CN(C)[C@@H]1CCN(c2ncc(F)cn2)[C@H]1Cc1ccncc1	-42.9
CN(C)CC(=O)N1CCC2(CC1)Cc1ccccc1CN(C)C2=O	18.6
CN(C)C(=O)COC1COC2(CCN(CC3CCOCC3)CC2)C1 (configuration not stated)	12.2
Cc1ccccc1CN(CCN(C)C)Cc1ccc(O)c(C(=O)O)c1	29.2
Cc1nn(-c2ccc(F)cc2)c2[nH]nc(N)c12	46.4
CCn1cc(CN2CCCN(C(=O)c3ccc(C#N)cc3)CC2)cn1	25.6
O=C(c1cnco1)N1CCC(Cc2cccc3ncccc23)CC1	44.9
CN(C)Cc1cncc2c1CCN(CC(=O)N(C)C)C2	72
Cc1ccccc1C1(CNCc2cnc(N3CCOCC3)nc2)CC1	-5.22

Structure (SMILES)	INHIBITION [%]
COC1CCN(C(=O)Cc2csc(-c3ccccc3)n2)CC1	-55.9
CCOc1cccc(C2CC(=O)NCc3nc(N(C)C)sc32)c1 (configuration not stated)	11.7
CCc1cc(NC2CCN(CC(N)=O)CC2)nc(N2CCCCC2)n1	51.5
COc1cc(-c2ccc(F)c3c2OC(CN)C3)cc(OC)c1OC (configuration not stated)	31.9
O=C(CC(F)(F)F)N1C[C@H]2CCN[C@H]2C1	62.3
CCCC1CN(CCOc2ccccc2)C(=O)c2cccnc2O1 (configuration not stated)	44.2
Cc1c(C)n(CC(O)CN2CCC(C)CC2)c2c(Cl)cccc12 (configuration not stated)	37.3
CC(C)c1nnc2ccc(N3CCC(C(=O)O)CC3)nn12	-9.3
COc1ccccc1-c1c[nH]c(C2CCCN2)n1 (configuration not stated)	-33.3
CC(C)n1nc(Cn2cccc2)c2c1CN(C1CCOCC1)C2	23.3
O=C(c1ncccn1)N1C[C@@H]2CN(Cc3cccnc3)CCO[C@@H]2C1	-1.26
CN(CC1Cc2ccccc2CN1C)C(=O)CSc1nccn1C (configuration not stated)	40.9
CC(C)NC(=O)[C@H]1C[C@@H]2[C@@H](C1)OCCN2Cc1ccsc1	16.9
CNC(=O)NCC(=O)N1CCCC1Cc1cccc(F)c1 (configuration not stated)	10.6
Cc1cc(-c2cnc(N3CCCC(C)C3)nc2-c2cccnc2C)on1 (configuration not stated)	64.3
COc1ccc(C(=O)NC2CC2)c(OC2CCN(CCCSC)CC2)c1	60.3
Cc1ccc2c(n1)N(CC1CC1)CCN(C(=O)NC1CC1)C2	30.3
Cc1nc2c(c(NCCc3nccs3)n1)CCN(CC1CC1)CC2	64.1
Cc1noc(CNC2CCCN(Cc3noc(C4CC4)n3)C2)n1 (configuration not stated)	-52.5
CCn1cc(-c2cncn2CCc2ccc3c(c2)OCCO3)cn1	16.5
CC(c1ccncc1)N(CCN(C)C)C(=O)Nc1ccc(Cl)cc1 (configuration not stated)	8.49
COc1ccc(C2CCCN2Cc2nnnn2C2CC2)cc1OC (configuration not stated)	19.7

Structure (SMILES)	INHIBITION [%]
Cc1cc(CN(C)C(=O)NCc2ccco2)no1	14.1
CCC(CC)S(=O)(=O)NC(=O)c1ccc2c(c1)ncn2C	5.11
Cc1cccc(N2CCN(C(=O)CCc3c(C)noc3Cl)CC2)c1	45.7
CCS(=O)(=O)c1ccc2c(c1)N1CCS(=O)(=O)N=C1O2	20.1
Cn1c(=O)[nH]c2cc(C(=O)OCCCn3ccccc3=O)ccc21	60
Cc1noc(CCNC(=O)NCc2ccc(N3CCCCC3)cc2)n1	-95.7
Cc1ccnc(C2CCN(CCCOc3ccccc3F)C2)n1 (configuration not stated)	13.5
CC(C)(C)c1n[nH]c(C2CN(CCc3cccs3)CCO2)n1 (configuration not stated)	37.3
Cc1csc(C2CCCCN2C(=O)c2c[nH]c(C)n2)n1 (configuration not stated)	1.75
CN(C)C(=O)COc1ccccc1CN1CCOC2(CCCC2)C1	7.58
Cc1noc(C)c1CN(C)CC(=O)Nc1ccnn1C(C)C1CC1 (configuration not stated)	-72.5
CN1CCOC(CNC(=O)C2(c3cccc(Cl)c3)CC2)C1 (configuration not stated)	0.348
O=C(Cc1ccccc1F)N1CCC[C@@H]1Cn1c(=O)oc2ccccc21	-12
COc1ccc(C)cc1CN1CCCC1Cn1nc(C)nc1C (configuration not stated)	25.3
CN1CCC(O)(CNCc2ccc(F)c(C(F)(F)F)c2)CC1	48.4
Cc1[nH]ncc1CCCNC(=O)N1CCOC(C)C1 (configuration not stated)	-1.95
CCc1cnc(C)nc1NCCSc1nnc(C)n1CC	55.7
COc1ccc(C(C)N2CCC(C(=O)NC3CC3)CC2)cc1Cl (configuration not stated)	41.5
CNS(=O)(=O)c1ccc(C(=O)NCCNc2ncccn2)cc1	33

Reference: ChEMBL document CHEMBL4513216, “Probing the Open Global Health Chemical Diversity Library for Multistage-Active Starting Points for Next-Generation Antimalarials” (ACS Infect Dis, 2020)
